Most compounds without a hit are left out; they make up all but 3% or so of the library.
C8 TRAIL sens: caspase-8 TRAIL sensitization; NB7+C8 cells + TRAIL, ATPlite viability luminescence; inhibition (viability loss, TRAIL sensitization), % at 10 µM; 360,000 tested, 1% active;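 active means compounds causing at least 50% loss of cell viability in the single-dose screen, relative to plate controls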
SENP8 block-1: blocks human SENP8 cleavage of Nedd8 substrate; Q96LD8; recombinant SENP8, Nedd8 substrate fluorescence; inhibition, % at 20 µM; 360,000 tested, 0.64% active; AID 602440; in the data active means inhibition mostly above about 40%, no sharp cut-off; inactive means mostly below about 27%
Target sequence (Q96LD8 whole entry, looked up): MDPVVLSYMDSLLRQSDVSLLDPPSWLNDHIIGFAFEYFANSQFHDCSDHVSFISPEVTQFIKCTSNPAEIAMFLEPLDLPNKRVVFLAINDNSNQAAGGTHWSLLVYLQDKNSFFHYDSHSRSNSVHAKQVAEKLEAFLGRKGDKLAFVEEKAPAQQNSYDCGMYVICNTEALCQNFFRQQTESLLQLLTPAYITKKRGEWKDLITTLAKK
SENP6 block: blocks the human protease SENP6. 330,000 tested, 1.8% active. Q9GZR1. inhibition, % at 10 µM. AID 2599. Recombinant SENP6 catalytic domain, aminoluciferin luminescence;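 active means inhibition above about 50% at the single tested dose, limit read from the data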;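 further: plate controls were DMSO wells with enzyme for no effect and DMSO wells lacking enzyme for full effect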
PPC-1+TRAIL kill: kills PPC-1 cancer cells in the presence of TRAIL; cell killing (% activity), % at 4 µM or 5 µM; PPC-1 cells + TRAIL, ATPLite viability luminescence; 220,000 tested, 0.41% active;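 active means cell killing above 50% in the first pass at 4 µM, then a duplicate retest at 5 µM averaging 50% or more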;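 further: plate controls were cells with TRAIL plus DMSO for no effect and medium-only wells lacking cells for full effect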
SENP8 block-2: inhibitors of human SENP8 protease; AID 2540; Q96LD8; purified SENP8, Z-RLRGG-aminoluciferin cleavage, luminescence; 330,000 tested, 1.2% active; inhibition, % at 10 µM; in the data active means inhibition above about 50%
SENP7 block: blocks the human protease SENP7; inhibition, % at 5 µM; AID 434973; recombinant SENP7, Z-RLRGG-aminoluciferin luminescence, 40 min; 330,000 tested, 1.5% active; Q9BQF6;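 active means inhibition above about 50% at the single test dose, limit read from the data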;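 further: plate controls were DMSO with enzyme for no effect and no enzyme buffer wells for full effect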
Target sequence (Q9BQF6 706-1050 limits assumed): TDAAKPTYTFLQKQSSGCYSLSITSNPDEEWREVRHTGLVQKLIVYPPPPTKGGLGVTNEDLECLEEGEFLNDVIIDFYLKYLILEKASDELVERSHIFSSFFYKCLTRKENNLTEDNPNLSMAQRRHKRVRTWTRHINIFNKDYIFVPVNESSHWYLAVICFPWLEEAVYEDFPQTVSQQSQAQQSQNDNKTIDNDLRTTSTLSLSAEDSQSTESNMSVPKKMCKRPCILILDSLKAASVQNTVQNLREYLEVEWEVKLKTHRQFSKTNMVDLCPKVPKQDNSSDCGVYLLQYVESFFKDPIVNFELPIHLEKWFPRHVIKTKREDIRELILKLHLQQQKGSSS
PPC1 cytotox: kills PPC-1 cells; cytotoxicity, % at 5 µM; shares compounds with PPC-1+TRAIL kill; 1,200 tested, 50% active; AID 1447; PPC-1 viability, ATPlite luminescence, overnight;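 active means reconfirmed compounds whose average cytotoxicity reaches 50% or more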;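 further: 0% = DMSO-treated cells and 100% = wells holding medium but no cells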
SENP8 conf-1: confirmation of human SENP8 protease inhibitors; shares compounds with SENP7 block; Recombinant SENP8, Z-RLRGG-aminoluciferin luminescence, 60 min; inhibition, % at 12.5 µM; 6,200 tested, 40% active; AID 488912;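 active means mean inhibition across replicates above about 50%, limit read from the data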
SENP6 confirm: confirmation of human SENP6 protease inhibitors. inhibition, % at 12.5 µM. 6,200 tested, 58% active. shares compounds with SENP7 block. recombinant SENP6, Z-RLRGG-aminoluciferin luminescence
SENP7 confirm: confirmation of human SENP7 protease inhibitors. AID 488917. inhibition, % at 12.5 µM. recombinant SENP7, Z-RLRGG-aminoluciferin luminescence, 40 min. 6,200 tested, 69% active. shares compounds with SENP7 block
Casp3 SENP sel: inhibits human caspase-3 in SENP selectivity test. shares compounds with SENP7 block. purified caspase-3, Z-DEVD-aminoluciferin luminescence, 60 min. inhibition, % at 12.5 µM. 6,200 tested, 60% active;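 active means mean inhibition above about 50%, limit read from the data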;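 further: plate controls were enzyme with DMSO for no effect and wells without caspase-3 for full effect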
SENP luc ctr: counter-screen for SENP inhibitors: luminescence interference. 6,200 tested, 39% active. AID 488919. Pre-incubated SENP8/Z-RLRGG-aminoluciferin, luciferase luminescence interference. inhibition, % at 12.5 µM. shares compounds with SENP7 block;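 active means mean inhibition above about 50% when retested at one dose, limit read from the data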;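 further: plate controls were DMSO wells with completed reaction for no effect and substrate without enzyme for full effect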
SENP8 conf-2: confirmation of human SENP8 protease inhibitors; shares compounds with SENP8 block-1; purified SENP8, Nedd8-AMC/pro-Nedd8 cleavage fluorescence, 30 min; inhibition, % at 25 µM; 1,400 tested, 15% active; AID 624319; in the data active means inhibition mostly above about 39%, no sharp cut-off; inactive means mostly below about 34%
An asterisk follows results filed as active; . = no result given.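 How the source made its calls, unless noted: active means mean inhibition above about 50% in the one-dose retest (limit read from the data); inactive means the rest.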

SMILES	C8 TRAIL sens	SENP8 block-1	SENP6 block	PPC-1+TRAIL kill	SENP8 block-2	SENP7 block	SENP8 conf-1	SENP6 confirm	SENP7 confirm	Casp3 SENP sel	SENP luc ctr	others
CC(=C/c1ccccc1)/C=N/NC(=O)c1ccccn1	85*	-36	69*	82*	61*	81*	72*	71*	92*	85*	73*	PPC1 cytotox=81*
O=C(NC1CC1)c1ccc(-c2nc3ccccc3s2)s1	91*	-222	91*	93*	88*	98*	81*	95*	102*	96*	37	PPC1 cytotox=93*
COc1ccc2nc(NC(C)=O)sc2c1	7	28	-5	10	5	31	.	.	.	.	.
O=C1NC[C@@H](CCCCN2C[C@H](Cc3ccc(O)cc3)N(CCc3ccc(O)cc3)C(=O)C2=O)N(Cc2ccccc2)C1=O	-6	16	.	.	.	.	.	.	.	.	.
N#CC1=C(c2ccccc2)/C(=C/c2ccccc2)OC1=O	48	-37	-11	-6	7	-3	.	.	.	.	.
Cc1ccc2nc(-c3sc4nc(C)ccc4c3N)[nH]c2c1	54*	-253	56*	32	24	7	50	43	30	12	24	PPC1 cytotox=24
Cn1ccnc1SCC(=O)c1c[nH]c2ccccc12	2	-9	58*	12	33	50	48	42	78*	78*	54*
CC1CCc2nc(NC(=O)c3ccco3)sc2C1 (configuration not stated)	84*	2	87*	80*	79*	80*	88*	88*	98*	89*	46	PPC1 cytotox=77*
Cc1ccccc1OCc1nnc(SCC(=O)Nc2ccc3nc(SCC(=O)NC(C)(C)C)sc3c2)n1C	18	7	-8	-15	-12	-3	.	.	.	.	.	PPC1 cytotox=-13
Cc1nc2cc(NC(=O)Nc3ccccc3Cl)ccc2n1C	73*	6	88*	71*	93*	97*	86*	92*	99*	94*	91*	PPC1 cytotox=72*
Cc1ccc(/C=C/c2nc3ccccc3s2)s1	67*	-114	92*	85*	86*	10	97*	100*	103*	95*	78*	PPC1 cytotox=83*
CCOc1ccc(C(=O)Nc2cc(C)ccn2)cc1	90*	10	91*	91*	91*	96*	-12	90*	100*	96*	91*	PPC1 cytotox=90*
Cc1cc(C(=O)N/N=C2\CC(=O)c3ccccc32)c(C)n1-c1ccc(F)cc1	17	79*	73*	28	40	21	27	50	40	51*	12
COc1ccc(N2CCN(Cc3oc(CO)cc(=O)c3O)CC2)cc1	-8	10	12	5	-5	-12	.	.	.	.	.	PPC1 cytotox=10
CCN1C=CC(=C2C(=O)c3ccccc3C2=O)C=C1	91*	17	88*	96*	76*	86*	-22	86*	100*	96*	89*	PPC1 cytotox=96*
O=C(Nc1ccc2c(c1)OCCO2)c1cc2ccccc2o1	79*	0	81*	57*	61*	78*	2	84*	97*	80*	79*	PPC1 cytotox=56*
C=CCNC(=O)c1ccc2c3n(nc2c1)-c1ccccc1CO3	86*	-184	80*	84*	77*	75*	76*	75*	94*	90*	82*	PPC1 cytotox=84*
Cc1cc(C)c(NC(=S)NC(=O)c2ccccc2)cc1C	7	4	.	.	.	.	.	.	.	.	.
Cc1ccc(CSc2nc3ncccc3[nH]2)cc1	67*	11	81*	49	64*	67*	7	77*	95*	43	81*	PPC1 cytotox=48
CCc1ccc(/C=C2/SC(=S)N(CCC(=O)NCCCN3CCOCC3)C2=O)cc1	25	19	-7	.	-10	-5	.	.	.	.	.
C/C(=N/NC(=O)c1cccs1)c1c(C)[nH]n(-c2nc3ccccc3s2)c1=O	89*	-372	97*	77*	93*	99*	90*	81*	94*	98*	66*	PPC1 cytotox=75*
Cc1ccc(COc2ccsc2C(=O)NNC(N)=S)cc1	8	23	-6	10	-6	-2	.	.	.	.	.
O=C(O)c1ccc(Cl)c2c1C1C=CCC1C(c1ccccn1)N2 (configuration not stated)	.	.	-9	30	-10	-12	.	.	.	.	.
CCOC(=O)C[n+]1c(C)sc2ccc(OC)cc21	-6	24	-2	10	1	1	.	.	.	.	.	PPC1 cytotox=22
CCOC(=O)NNC(=O)C1CCC(C)CC1 (configuration not stated)	5	7	9	3	-1	2	.	.	.	.	.
SMILES	C8 TRAIL sens	SENP8 block-1	SENP6 block	PPC-1+TRAIL kill	SENP8 block-2	SENP7 block	SENP8 conf-1	SENP6 confirm	SENP7 confirm	Casp3 SENP sel	SENP luc ctr	others
O=C1C(c2ccnc3ccccc23)=C(O)c2ccccc21	89*	62*	64*	84*	39	97*	86*	86*	97*	94*	88*	PPC1 cytotox=86*
CC(C)Cc1cc(C(=O)Nc2cccc(O)c2)no1	64*	2	93*	63*	86*	92*	91*	91*	99*	92*	75*	PPC1 cytotox=61*
Cc1c(Cl)cccc1NC(=O)CN(C1CCCCC1)S(C)(=O)=O	2	9	-12	.	-11	11	.	.	.	.	.
O=[N+]([O-])c1ccc(N/N=C/c2sc(N3CCOCC3)nc2-c2ccccc2)c(S(=O)(=O)Nc2ccc(Cl)cc2)c1	10	53*	.	35	.	.	.	.	.	.	.	PPC1 cytotox=40;SENP8 conf-2=20
CCc1ccn2cc(-c3cc(-c4ccccc4)no3)nc2c1	90*	-355	93*	81*	90*	97*	43	93*	77*	62*	7	PPC1 cytotox=80*
CCOC(=O)c1csc(-c2ccc(OC)c(OC)c2)n1	20	-6	-6	-1	-7	-4	.	.	.	.	.
Cc1ccc(-c2cnc3cc(C)nn3c2)cc1	68*	-5	58*	56*	47	75*	51*	61*	83*	72*	25	PPC1 cytotox=56*
COc1cc(SC)ccc1C(=O)NCCCn1ccnc1	-9	7	-3	.	-7	-4	.	.	.	.	.
